Laboratory results from PubChem BioAssay.
A number with no mark means an inactive call. No rule for the calls is given here.

Target: Pantothenate synthetase (Mycobacterium tuberculosis (strain ATCC 25618 / H37Rv)) (UniProt P9WIL5)
Assay: Coupled enzyme confirmation of inhibitors against recombinant Mtb PanC (AID 375);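 also: 0% = full reaction with vehicle and 100% = no enzyme background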
Conditions: coupled enzyme assay; at 10 µM, stronger effect = higher value

Sequence of Pantothenate synthetase (Mycobacterium tuberculosis (strain ATCC 25618 / H37Rv)) (P9WIL5 whole entry, looked up): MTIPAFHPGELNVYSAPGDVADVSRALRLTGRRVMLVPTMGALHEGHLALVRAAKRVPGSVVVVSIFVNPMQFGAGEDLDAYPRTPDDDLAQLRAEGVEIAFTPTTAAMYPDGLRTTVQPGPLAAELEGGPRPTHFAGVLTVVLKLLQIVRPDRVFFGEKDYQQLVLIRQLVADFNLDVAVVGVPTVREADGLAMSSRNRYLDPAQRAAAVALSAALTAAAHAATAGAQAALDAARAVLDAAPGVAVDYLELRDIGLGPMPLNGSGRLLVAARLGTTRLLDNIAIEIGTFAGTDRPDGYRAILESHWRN

Compound	inhibition [%]
O=C(CSCc1cccc(F)c1)N1CCN(c2ccccc2)CC1	4
COC(=O)c1[nH]c2ccccc2c1NC(=O)CN1CCC(C(N)=O)(N2CCCCC2)CC1	0
Cc1onc(-c2c(Cl)cccc2Cl)c1C(=O)NCCN1CCOCC1	6
Cc1nn(-c2ccc(F)cc2)c2sc(C(=O)N3CCCCCC3)cc12	0
CCCNC(=O)NC1C(NC(=O)NCCC)N(C)C(=O)N1C (stereo not given)	5
COC(=O)c1oc2ccc(Br)cc2c1NC(=O)CN1CCN(C)CC1	5
COc1ccc(C)cc1NC(=O)c1nc2nc(C)cc(C)n2n1	7
CC1Cc2nc(SCC(=O)Nc3ccc4c(c3)OCO4)n(-c3ccc(F)cc3)c(=O)c2S1 (stereo not given)	0
Cc1ccc(C2N(c3ccc(Cl)c(Cl)c3)C(=O)C3CCCN32)o1 (stereo not given)	6
O=C1CC(C2CCCO2)C(=O)N1Cc1ccccc1 (stereo not given)	0
COc1ccc(CN2C(=O)c3ccccc3C2C(=O)NC2CCCC2)c(OC)c1 (stereo not given)	0
CC(=O)Nc1c(O)[nH]c2ccccc12	0
CN(Cc1cccs1)CC(O)COCc1ccco1 (stereo not given)	0
NS(=O)(=O)c1ccc(CCNC(=O)CCC2COc3ccccc3O2)cc1 (stereo not given)	0
C(#Cc1ccccc1)Cn1nnc2ccccc21	0
O=C(Nc1ccc(Cl)c(C(F)(F)F)c1)N1CCCC(O)C1 (stereo not given)	4
COc1cccc(NC(=O)N2CCN(C(=O)C(Cc3ccc(OC)c(OC)c3)NC(C)=O)CC2)c1 (stereo not given)	0
COc1ccc(OCC(=O)N2CCN(C(=O)Cc3ccccc3)CC2)cc1	0
O=C(NCc1ccco1)C1CC(=O)N(c2ccc(F)cc2)C1 (stereo not given)	4
Cc1ccc2[nH]c3c(=O)n(CCCN4CCN(C)CC4)cnc3c2c1	4

Compound	inhibition [%]
CC1(C)Cc2c(sc3c2c(=N)n(Cc2ccco2)c(=O)n3Cc2ccccc2)CO1	0
O=C(O)c1ccc(C2SCC(=O)N2Cc2ccccc2)cc1 (stereo not given)	2
COC(=O)c1cc(OC)c(OC)cc1NC(=O)c1ccc(Br)o1	0
CCN1C(=O)c2ccccc2S(=O)c2ccc(C(=O)NC3CC3)cc21 (stereo not given)	6
CN(Cc1ccccc1)Cc1c[nH]c2ccccc12	0
CCOC(=O)N1CCN(C(=O)COc2ccc(Br)cc2Cl)CC1	0
C[C@]12C=CC(=O)C=C1CC[C@@H]1[C@@H]2[C@@H](O)C[C@@]2(C)[C@H]1CC[C@]2(O)C(=O)COC(=O)CCC(=O)O	0
CC(=O)O[C@H]1CSC[C@H]1NC(=O)c1ccccc1	0
O=C(O)CC1SC(=Nc2cccc(C(F)(F)F)c2)NC1=O (stereo not given)	0
CCOCCn1cnc2sc(C(=O)NCC(=O)OCC)c(C)c2c1=O	10
O=C(Nc1ncc2c(n1)CC(c1ccccc1)CC2=O)c1ccco1 (stereo not given)	3
O=C(c1nn2cccnc2c1Cl)N1CCN(c2ccccc2)CC1	6
Cc1c(NS(=O)(=O)c2ccc3c(c2)c(=O)n(C)c(=O)n3C)c(=O)n(-c2ccccc2)n1C	14
O=C(O)c1cccn2c(=O)c3ccccc3nc12	0
CC1=Nn2c(nnc2-c2ccccn2)SC1	7
COc1nc(NCCc2ccc(OC)c(OC)c2)nc(NC(C)(C)CO)n1	0
COc1ccc2[nH]c(=O)c(CN(Cc3cccs3)Cc3nnnn3C(C)(C)C)cc2c1	0
COc1ccc(CCNC(=O)C2=COCCO2)cc1	0
O=C(C(Cc1ccccc1)n1cccc1)N1CCCCCC1 (stereo not given)	8
CCOc1ccc(NC(=O)c2ccc3c(c2)N(Cc2ccc(F)cc2)C(=O)CS3=O)cc1 (stereo not given)	10
